PK Bst – pyruvate kinase (B. stearothermophilus) modulation | purified pyruvate kinase, luminescence ATP production; ribose 5-phosphate activator present at AC10 | Potency, µM | 1.2% of 51,000 active; in the data active = potency below about 11 µM; inconclusive = mostly about 12 µM to 25 µM;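 the screen sought inhibitors and activators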;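 note: scaled between full activation by ribose 5 phosphate and full inhibition by luteolin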
Luciferase inh – inhibitors of firefly luciferase; P08659; 2.2% of 72,000 active; Potency, µM (highest dose often 57.1 µM), inactives show at the top dose activity change, negative = inhibition, usual class: inhibitors; purified firefly luciferase, luminescence, 8 min; active = well fitted inhibition curve with a large enough effect; inconclusive = small, poorly fitted or top-dose-only effect; note: nearly all actives have a fitted effect of over 40% in size
Target sequence (P08659 whole entry, looked up): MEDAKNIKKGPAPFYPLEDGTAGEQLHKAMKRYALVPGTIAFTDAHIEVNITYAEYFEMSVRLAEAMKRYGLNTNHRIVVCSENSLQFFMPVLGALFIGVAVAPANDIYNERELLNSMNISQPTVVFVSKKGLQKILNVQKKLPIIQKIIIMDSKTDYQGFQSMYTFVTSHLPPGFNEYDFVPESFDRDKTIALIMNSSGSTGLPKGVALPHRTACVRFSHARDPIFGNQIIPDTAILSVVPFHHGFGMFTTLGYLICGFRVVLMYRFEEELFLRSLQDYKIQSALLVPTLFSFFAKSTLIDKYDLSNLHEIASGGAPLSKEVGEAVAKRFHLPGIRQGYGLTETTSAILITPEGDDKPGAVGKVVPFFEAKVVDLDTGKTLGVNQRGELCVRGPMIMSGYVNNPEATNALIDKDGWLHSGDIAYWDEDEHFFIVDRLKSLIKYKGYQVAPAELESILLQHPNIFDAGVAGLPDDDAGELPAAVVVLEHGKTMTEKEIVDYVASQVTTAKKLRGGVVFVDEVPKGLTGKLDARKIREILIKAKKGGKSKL
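qHTS concentration-response profiling: light output of P. pyralis luciferase with luciferin and 10 uM ATP, imidazole buffer pH 7.2. Read by luminescence after 8-min room-temperature incubation.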
* = called active by the depositor; i = inactive; ? = inconclusive; / = no result shown; ! = not confirmed by another sample; [ ] = another dose, or the depositor's remark. Compounds with a hit are over-represented: about 2.5% of the library has one in this group of screens. Unless noted, % is set by controls: 0 for no effect and ±100 for the full control effect; potency is the fitted concentration of half-maximal effect.

SMILES	PK Bst	Luciferase inh
Cc1cc2n(n1)C(c1sccc1C)Nc1ccccc1-2 (stereo not given)	>11	-29%
Cc1ccc(N2C(=O)c3ccc(N)cc3C2=O)cc1C	/	-23%
CNC(=O)[C@@H]1O[C@@H](n2cnc3c(N)ncnc32)[C@@H](O)[C@H]1O	/	0%
N#Cc1nc(-c2ccc(OCc3ccc(Cl)cc3)cc2)oc1NCCCn1ccnc1	0.33*	5%
CCOc1ccc(NC(N)=O)cc1	>57	2%
COc1ccc(-c2csc3c2[N+]2=CCC=C2C3=O)cc1	/	3%[11.4 µM]
Cc1ccccc1Nc1nc(CSc2nnc(-c3ccoc3C)n2C)cs1	/	25µM*
CCOc1ccc2nc(NC(=O)CS(=O)(=O)c3ccccc3)sc2c1	>57	-24%
COc1cc(-c2noc(-c3ccco3)n2)cc(OC)c1OC	>57	-11%
COC(=O)c1ccc(NC(=O)COc2ccccc2OC)cc1	/	2%
C/C(=C\C(=O)Nc1nccs1)c1ccccc1	i	25µM*
COc1ccc(CC(=O)Nc2cc(C)on2)cc1	>57	-3%
COc1ccccc1NC(=O)c1oc2ccccc2c1NC(=O)c1cc(OC)c(OC)c(OC)c1	>57	-6%
CCCNC(=O)c1cc(-c2ccc(OC)cc2)on1	>57	7.9µM*
CCOC(=O)Cc1csc(NC(=O)c2ccc3c(c2)OCO3)n1	/	20µM*
CCOc1ccc(C(=O)Nc2ccc(Cl)cn2)cc1Cl	/	25µM*
O=C(Nc1ccccc1)N(O)c1ccc(Cl)cc1	?	13µM*
CC(C)CN(CC#N)CC(C)C	/	2%[11.4 µM]
O=C(O)CCC/C=C\C[C@H]1[C@@H](/C=C\[C@@H](O)C2Cc3ccccc3C2)[C@H](F)C[C@H]1O	/	6%
Cc1ccc(-c2nc(-c3ccccc3)no2)c(Cl)c1	/	0.25µM*
Cc1ccc(-c2cccc(NC(=O)C3C(C(=O)O)[C@@H]4C=C[C@H]3C4)c2)o1 (stereo not given in full)	5.7*	-6%
COc1cccc(Cn2c(=O)c(-c3cc(F)cc(F)c3)nc3cnc(N4CCNCC4)nc32)c1	/	1%[11.4 µM]
Cc1ccc(-c2cc(-c3nnc(SCC(=O)N(C)CCC#N)n3N)c3ccccc3n2)cc1	i	13µM*
CN(C)c1ccc(-c2nccc(Nc3ccc(F)cc3)n2)cc1	/	-9%[2.29 µM]
CN(C)CCCN=c1c2ccccc2n(C)c2[nH]c(=O)n(C)c(=O)c12	/	4%[11.4 µM]
SMILES	PK Bst	Luciferase inh
CC1=C(C(=O)OCC2CCCO2)C(c2ccccc2)NC(=O)N1 (stereo not given)	/	3%
O=C1[C@H]2[C@H]3[C@H](O)[C@H](O)C/C(=N/OCc4ccccc4)[C@H]3CC[C@@H]2C(=O)N1c1cccc(Oc2ccccc2)c1	/	2%[11.4 µM]
Cc1cc(C(=O)CSC(=S)SC(C)(C)C)ccc1Cl	/	-8%[11.4 µM]
O[C@@H](COc1cccc2ccccc12)CN1CCOCC1	/	1%[11.4 µM]
Cc1ccc(C2NC(=O)NC3=C2CCc2ccccc23)cc1 (stereo not given)	?	13µM*
COC(=O)c1ccc(CSc2nc3ccccc3o2)cc1	i	16µM*
Cc1cc(OCc2nc(-c3cccnc3)no2)c(C)cc1Br	>57	1%
Cc1ccc(-n2c(N)c(C(=O)N3CCOCC3)sc2=S)cc1	>57	0%
Nc1cccc(-c2nc3ccc(N)cc3s2)c1	0.71*	1µM*
CCN1CCN(Cc2ccc3c(c2)Cc2ccccc2-3)CC1	/	-4%
C=C[C@@]1(C)CC(=O)[C@@]2(O)[C@@]3(C)[C@@H](O)CCC(C)(C)[C@@H]3[C@H](O)[C@H](OC(C)=O)[C@@]2(C)O1	/	0%
CCN(CC)c1ccc2cc(NC(=O)CCC(=O)O)c(=O)oc2c1	i	16µM*
CCN1CCC[C@H]1CNC(=O)c1c(O)c(Cl)cc(Cl)c1OC	/	13µM*
CC(=O)OC[C@@H]1O[C@@H](O/N=C2/C[C@@H](O)[C@@H](O)[C@@H]3[C@@H]4C(=O)N(C5CCCCC5)C(=O)[C@H]4CC[C@@H]23)[C@H](OC(C)=O)[C@H](OC(C)=O)[C@@H]1OC(C)=O	/	0%[11.4 µM]
CN(c1ccc(O)cc1)c1nc(-c2ccccc2)cs1	?	13µM*
CSc1cccc(NC(=O)c2ccco2)c1	/	-14%
CCc1ccc(OCc2nc(-c3ccccn3)no2)c(Br)c1	?	13µM*
NCC[C@H](N)C(=O)O	/	4%[11.4 µM]
Cc1ccc(-c2nnc(SCc3ccccc3F)o2)cc1	i	20µM*
NC(=O)c1ccsc1NC(=O)CSc1ccccc1F	>11	-6%
O=C(CSc1nnc(SCc2ccc(Cl)cc2)s1)N1CCOCC1	/	13µM*
CCOc1cc(-c2nc(-c3ccccc3OC)no2)cc(OCC)c1OCC	>57	1%
C/C(CCN1CCCc2nc(C)c(C)cc21)=N\OC[C@@H](C)[C@H](OCc1ccccc1)C(C)C	/	0%[11.4 µM]
N#CCCn1c(=O)c(CCc2ccccc2)nc2cnc(Nc3ccccc3)nc21	/	0%[11.4 µM]
Clc1ccc2nc(N3CCCCC3)[nH]c2c1	i	13µM*
SMILES	PK Bst	Luciferase inh
CC(C)C[C@H](NC(=O)[C@@H](O)[C@@H](N)Cc1ccccc1)C(=O)O	/	0%
CCn1c(C)csc1=NC(=O)c1ccccc1O	i	13µM*
Cn1cc(Cl)c(-c2nc3ccccc3[nH]2)n1	i	25µM*
C[C@H](N)C1CCC(C(=O)Nc2ccncc2)CC1 (stereo not given in full)	/	-3%
C[N+](C)(C)[C@@H](C1=CCCC1=O)c1ccccc1	/	5%[11.4 µM]
Cc1ccn2c(-c3csc(NCc4ccco4)n3)c(C)nc2c1	/	-2%
CCCCN1CSC(=S)N(Cc2ccccc2)C1	/	2%[11.4 µM]
c1ccc2c(c1)NC1(CCCC1)n1c-2nc2ccccc21	i	25µM*
O[C@@H]1CC[C@H]2Cc3ccccc3N=C21	/	2%[11.4 µM]
CCN1CCC[C@@H]1CNC(=O)c1c(O)c(Cl)cc(Cl)c1OC	/	1%
CC1N/C(=C\C(=O)c2ccccc2)N(O)C1(C)C (stereo not given)	i	13µM*
CCOC(=O)c1c(C)nc2ccccn12	>11	0%
C=C[C@@](C)(O)CC[C@H]1[C@]2(C)CCCC(C)(C)[C@H]2CC[C@]1(C)O	/	0%[11.4 µM]
O=C(O)[C@H]1CCCC[C@@H]1c1c2ccc(=O)c(O)c-2oc2c(O)c(O)ccc12	/	-3%[11.4 µM]
COCCOC(=O)/C=C1/NC(=O)CS1	>57	1%
Cc1nn2c(-c3ccc(Cl)cc3)nnc2s1	?	-2%[25.5 µM]
Nc1nc(-c2ccc(Cl)cc2)cc(C(F)(F)F)n1	i	4%
CCCCOc1ccc(C(=O)Nc2cccc(C)n2)cc1	i	13µM*
O=C(O)c1ccc(C(=O)O)c(C(=O)O)c1.[NH-][C@@H]1CCCC[C@@H]1[NH-].[Pt]	/	-3%[11.4 µM]
Cc1ccc(C(C)C)c(OCC(=O)Nc2ccc(Cl)cn2)c1	>57	2%
Oc1ccc(Cc2nccc3cc(O)c(O)cc23)cc1O	/	-2%[11.4 µM]
Cc1ccccc1-c1coc2cc(O)ccc2c1=O	>57	2%
CCNc1ncc2nc(-c3ccc(OC)cc3)c(=O)n(CCOC)c2n1	/	0%[11.4 µM]
COc1ccccc1-c1ccc(Nc2cccc(C(C)=O)c2)nn1	>57	20µM*
CCn1nc(NC(=O)c2ccccn2)c2cc3cc(C)ccc3nc21	/	7.9µM*
SMILES	PK Bst	Luciferase inh
O=S(=O)(Nc1ccc2c(c1)OCO2)c1cccs1	>57	-2%
CN(Cc1nc2ccccc2n1C)S(=O)(=O)c1ccc(Cl)cc1	>57	-1%
C[N+]1(C)CCc2cc(O)c(O)cc2[C@H]1Cc1ccc(O)c(O)c1	/	-4%[11.4 µM]
Cc1c(NC(=O)CN2C(=O)c3ccccc3S2(=O)=O)c(=O)n(-c2ccccc2)n1C	>57	2%
Cc1ccc(SCN2CCCCC2)cc1 (tested in a mixture with another compound)	/	-10%[11.4 µM]
O=c1[nH]c2ccccc2c2nc3ccccn3c12	4.3*	?
COc1ccc(CNC(=O)Nc2ccc(OC)cc2)cc1	>57	0%
Cc1ccc(-c2ccccc2NC(=O)C2C3C=CC(C3)C2C(=O)O)o1 (stereo not given)	>26	-4%[25.5 µM]

Assay outcomes as filed in PubChem.
